# This is a sample that favours compounds with a hit; in the whole collection about 2.2% have one here.
# PPC-1+TRAIL kill = compounds killing PPC-1 cancer cells with TRAIL present (potentiator screen, no TRAIL-free arm); PPC-1 cells + TRAIL, ATPLite viability luminescence; cell killing (% activity), % at 4 µM or 5 µM; 0.41% of 220,000 active; AID 1443;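 active = cell killing above 50% in the first pass at 4 µM, then a duplicate retest at 5 µM averaging 50% or more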;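 also: plate controls were cells with TRAIL plus DMSO for no effect and medium-only wells lacking cells for full effect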
# KKLEB cytotox = CF airway cell cytotoxicity counter-screen; KKLEB CF airway cells viability, ATPlite luminescence, overnight; active compounds read low; cells stimulated with P. aeruginosa culture filtrate; 0.36% of 360,000 active; AID 602141; activity change (cytotoxicity), % at 5 µM;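 active = corrected activity change at or below -50% at 5 µM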
# hiPSC survival = enhancers of human iPSC single-cell survival. hiPSC single-cell survival, ATPlite luminescence; 100% = ROCK inhibitor wells, 0% = DMSO. survival enhancement, % at 20 µM. 0.044% of 360,000 active; in the data active = survival enhancement above about 18%;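 also: cells exposed to compounds for 16 hours before the ATP read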
# CF NFkB block = inhibitors of cystic fibrosis induced NF-kB. KKLEB NF-kB-GFP reporter, PAF-induced, GFP fluorescence overnight. inhibition, % at 5 µM. 0.86% of 360,000 active. AID 588850;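 active = at least 50% inhibition at 5 µM, scaled per plate between neutral and stimulator controls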;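 also: PAF is a Pseudomonas aeruginosa culture filtrate used as stimulus; plate controls were PAF-stimulated DMSO wells for no effect and unstimulated DMSO wells for full effect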
# C8 TRAIL sens = sensitizes caspase-8 expressing cells to TRAIL. inhibition (viability loss, TRAIL sensitization), % at 10 µM. 1% of 360,000 active. NB7+C8 cells + TRAIL, ATPlite viability luminescence;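 active = compounds causing at least 50% loss of cell viability in the single-dose screen, relative to plate controls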
# HIF-2a inh = HIF-2a inhibition | AID 624352 | inhibition, % at 18.8 µM | 786-0 RCC cells HIF-2a reporter, luciferase luminescence, overnight | 0.72% of 360,000 active;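 active = inhibition of the luminescence signal of 40% or more relative to plate controls, in a single-dose primary screen at 18.75 µM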
# Active calls of the source: *; . = no result shown.
SMILES,PPC-1+TRAIL kill,KKLEB cytotox,hiPSC survival,CF NFkB block,C8 TRAIL sens,HIF-2a inh
N#C/C(=N\Nc1ccc(S(=O)(=O)N2CCc3ccccc32)cc1)C(N)=S,-6,-9,1,58*,23,32
CCC(CC)NC(=O)c1cc(S(=O)(=O)N2CCCCC2)ccc1N1CCOCC1,.,5,0,4,-6,10
O=C1CCCN1CCCNc1nc2c(S(=O)(=O)c3ccc(Br)cc3)nnn2c2ccccc12,.,-8,0,3,1,13
CC(=O)Nc1ccc(C(=O)N2CCCC(c3cc(C(=O)Nc4ccccc4)no3)C2)cc1 (centres undefined),.,-13,-1,7,1,-120
Cn1c(N)c(C(=O)CSc2nc3ccccc3c(=O)n2Cc2ccccc2)c(=O)n(C)c1=O,4,-72*,0,88*,14,4
CN1C(=CC=C2C=C(I)C(=O)C(I)=C2)C(C)(C)c2ccccc21,50*,-17,-1,0,24,24
Cc1nnc(NC(=O)c2ccc(S(=O)(=O)C(F)F)cc2)s1,26,13,-1,-4,50*,-164
c1ccc(-c2cn3nc(-c4ccccc4)sc3n2)cc1,.,-60*,-1,-9,85*,-71
O=C(Cn1nnc(-c2ccc(CN3CCOCC3)cc2)n1)Nc1nc(-c2ccccc2)cs1,13,-51*,-2,-24,-15,-112
N#CCCCC#Cc1ccc2c(c1)COc1c3ccccc3nn1-2,.,-50,-3,-27,77*,-19
Cc1ccc(NC(=O)c2ccc(C)cc2)cc1,.,-9,-4,-15,73*,-122
Cc1cc(S(=O)(=O)N2CCCOC2CNC(=O)C(=O)NCCCN2CCOCC2)ccc1F (centres undefined),.,-9,2,-12,-7,9
O=C(Nc1cc(S(=O)(=O)N2CCCCC2)ccc1Cl)c1ccccc1NS(=O)(=O)c1ccc(F)cc1,24,-43,3,66*,45,12
CC1CCCCC1NC(=O)c1cc2ccccc2o1 (centres undefined),13,-1,-2,7,1,-89
CC(C)CC(=O)Nc1nnc(CSCc2ccc(F)cc2)s1,4,0,0,20,3,13
COc1cc2c(cc1O)CC[C@@H]1[C@@H]2CC[C@]2(C)[C@@H](O)CC[C@@H]12,17,2,0,39,12,23
CC(=O)OCC(=O)[C@@]1(O)CC[C@H]2[C@@H]3C[C@H](C)C4=CC(=O)C=C[C@]4(C)[C@H]3[C@@H](O)C[C@@]21C,.,-11,4,77*,-8,30
COc1cccc(-c2cc3nc(-c4ccccc4)cc(N4CCN(C(=O)c5ccoc5)CC4)n3n2)c1,.,-16,-2,20,79*,-12
COc1ccccc1C(=O)NC(CCSC)C(=O)NNC(=O)c1ccccc1O (centres undefined),.,-32,0,-3,11,-3
CN(C)S(=O)(=O)c1cccc(-c2nn(-c3ccccc3)cc2/C=C(\C#N)c2nc3ccccc3[nH]2)c1,12,-25,4,1,27,19
COc1ccc(/C=C2/CSC/C(=C/c3ccc(OC)c(OC)c3)C2=O)cc1OC,.,-92*,-4,93*,-9,92*
O=C(Nc1ccc(N2CCOCC2)c(F)c1)c1cccs1,.,8,0,0,56*,-203
CCOC(=O)N1CCN(S(=O)(=O)c2ccc(C(=O)Nc3nc4c(s3)CC(C)CC4)cc2)CC1 (centres undefined),16,-62*,-1,38,14,1
O=C(/C=C/Nc1ccc(F)cc1)c1cccs1,.,-13,-5,-21,61*,-151
Cc1cc(N/N=C/c2ccc(O)cc2)nc(NS(=O)(=O)c2ccccc2)n1,12,20,2,-34,-1,54*
COCc1nn2c(N)c(-c3ccccc3)cnc2c1-c1ccccc1,.,-8,-1,15,51*,-224
N#C/C(=C\c1ccco1)C(=O)NCc1ccccc1,-4,7,-2,-6,-3,18
CC(C)c1nnc(NC(=O)CCC(=O)NC2CC2)s1,.,1,0,-2,11,4
